Shiga inhibitor = inhibitors of Shiga toxin in Vero cells | Vero cells, Shiga toxin protein synthesis inhibition reporter | inhibition, % at 38.7 µM | actives 9.2% (n = 290,000); in the data active = inhibition mostly above about 28%, no sharp cut-off; inactive = mostly below about 43%
SARS PLP yeast = inhibitors of SARS-CoV papain-like protease in yeast; S. cerevisiae expressing SARS-CoV PLpro, growth rescue; Potency, µM (series often up to 32.9 µM), usual class: activators; actives 0.19% (n = 330,000); AID 485353; also: nearly all actives have a fitted effect of over 55% in size
NS1 function inh = inhibitors of influenza NS1 protein function. Potency, µM (highest dose often 46.1 µM). actives 0.4% (n = 270,000). AID 2326; also: actives are rising curves; nearly all actives have a fitted effect of over 50% in size
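OD600 was taken as the measure of yeast growth restored by compound in an NS1-expressing S. cerevisiae strain. Cells had been washed out of glucose medium and diluted 1:100 into galactose -URA medium, pH 6.0.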
Cycloheximide cs = counter-screen for Shiga toxin inhibitors: cycloheximide protein synthesis inhibition. actives 12% (n = 300,000). cell reporter, cycloheximide protein synthesis inhibition counterscreen. AID 2314. max response, %; in the data active = max response mostly above about 13%, no sharp cut-off; inactive = mostly below about 14%; also: read at 38.3 µM for the half of the compounds with a filed dose
Of the large screens only hits and unclear results are named; the others gave an inactive call. Hits are enriched below; roughly 12% of the tested compounds scored in any of these assays. Unless noted, calls follow the shape of the full dose curve.

CCOc1cc(N2CCOCC2)c(OCC)cc1NC(=O)c1ccc2ccccc2n1	Shiga inhibitor 53, Cycloheximide cs 28
CCCC(=O)Nc1nc(-c2ccccc2)ns1	Shiga inhibitor 28, Cycloheximide cs 86
O=C(CSc1ccc(Cl)cc1)NNC(=O)c1ccco1	none
CCCN1CCC(NC(=S)Nc2ccc([N+](=O)[O-])cc2)CC1	Cycloheximide cs 10.2
CC1=NN(c2ccccc2)C(=O)/C1=C\c1cc(C)n(-c2ccccc2)c1C	none
CCC(=O)c1cn(CC(=O)NCc2ccco2)c2ccccc12	Shiga inhibitor 61, Cycloheximide cs 43 (no result: SARS PLP yeast)
CCn1nnnc1SCC(=O)Nc1ccc2c(c1)OCO2	Shiga inhibitor 44.5
COCCNC(=O)Cn1nc(-c2ccc(C)cc2)c2ccccc2c1=O	none
O=C1NC(Cc2ccc(O)cc2)c2nc3ccc(Cl)cc3c(=O)n2-c2ccc(Cl)cc21 (centres undefined)	none (no result: Shiga inhibitor, NS1 function inh, Cycloheximide cs)
Cc1cc(OCCCC(=O)N2CCCCC2)cc(C)c1Cl	Shiga inhibitor 32, Cycloheximide cs 13
O=C(Cn1nnc2ccccc21)OCC(=O)c1ccc(F)cc1	Cycloheximide cs 9.4
O=C(O)/C=C/C(=O)Nc1ccc(OCc2ccccc2)cc1	Cycloheximide cs 19
CCCC(=O)c1ccc(N2CCOCC2)c(F)c1	Shiga inhibitor 68, Cycloheximide cs 38
CC(=O)Nc1ccccc1OCC(=O)c1ccc2c(c1)OCO2	Shiga inhibitor 79, Cycloheximide cs 43
CC(CC(=O)Nc1ccc2c(c1)OCO2)c1ccccc1 (centres undefined)	Cycloheximide cs 15.0
CCC(CC)C(=O)NCc1cccnc1	none (no result: NS1 function inh)
S=c1[nH]nc(C2CCCCC2)n1/N=C/c1ccccc1Br	none
CC1CCN(S(=O)(=O)c2cccc(C(=O)NC3CCCCC3)c2)CC1	none
CN1CCN(C(=O)CSc2nc3ccc(NC(=O)c4ccccc4F)cc3s2)CC1	Cycloheximide cs 14
O=C(N/N=C/c1cccc(F)c1)c1c(O)c2ccccc2[nH]c1=O	none
CCc1ccc(C(=O)NN(C(=O)c2ccc(CC)cc2)C(C)(C)C)cc1	none
CC(C)Cc1cc(C(=O)Nc2ccc3c(c2)OCO3)no1	Shiga inhibitor 71.6, Cycloheximide cs 36.0
Cc1nn(-c2ccccc2)c(NC(=O)c2ccccc2)c1Br	NS1 function inh inconclusive
C=CCN(CC=C)c1cnn(-c2nc3ccccc3[nH]2)c(=O)c1Cl	Shiga inhibitor 89, Cycloheximide cs 27
Cc1cccc(NC(=O)c2nc(-c3ccccc3)n(-c3ccccc3)n2)c1C	none
CCOC(=O)c1sc(NC(=O)Cn2nnc3sc4c(c3c2=O)CCC(C(C)(C)C)C4)nc1C (centres undefined)	none
Cc1cc(C)n2cc(CSCc3ccco3)nc2n1	none
COc1ccccc1CNC(=O)C(=O)NCC1OCCN1S(=O)(=O)c1ccc(Br)cc1 (centres undefined)	none
CC1(C)Cc2c(sc(NC(=O)c3ccc(C(=O)c4ccccc4)cc3)c2C#N)C(C)(C)N1	none
CC(C)[C@H]1COC(c2cc(Cl)cc(Cl)c2)=N1	none (no result: SARS PLP yeast, NS1 function inh)
O=C(O)c1cc2c([nH]c1=O)CCCC2	NS1 function inh inconclusive
O=C(CCNS(=O)(=O)c1cccc2nsnc12)NCc1ccco1	none (no result: NS1 function inh)
O=c1c2oc3nc4c(cc3c2ncn1CCCc1ccccc1)CCCC4	Shiga inhibitor 70, Cycloheximide cs 20
Cc1cc(NC(=O)COc2cccc3cccnc23)no1	Shiga inhibitor active, Cycloheximide cs 33
Cn1cc(/C=C2\SC(=O)N(c3ccc(O)cc3)C2=O)c2ccccc21	Shiga inhibitor 91, Cycloheximide cs 45
Fc1ccc(Cc2nnc(-c3cccs3)o2)cc1	Shiga inhibitor 43, Cycloheximide cs 33
CC(NC(=S)N1CCN(c2ccccc2)CC1)c1ccccc1 (centres undefined)	none
Cc1ccccc1-c1cc(C(=O)Nc2nc3c(s2)CCCC3)c2ccccc2n1	none
COc1ccc2cc(C(=O)N3CCN(c4cccc(C)c4C)CC3)[nH]c2c1	none
CC1CCc2sc(C(=O)OCC(=O)NCc3ccccc3)cc2C1 (centres undefined)	none
O=C(CCCc1c[nH]c2ccccc12)N1CCCCCC1	Cycloheximide cs 20
